Assay results published in PubChem BioAssay (Tox21).
Inconclusive results are not listed. Calls of active or inactive are those of the source. Unless noted, the call rests on the fitted dose curve.

What was measured:
[1] = Nuclear factor erythroid 2-related factor 2/antioxidant responsive element (Nrf2/ARE) small molecule agonists: qHTS cell viability counter screen in human keratinocytes (AID 1919968; active means well fitted curve in the direction sought with a large enough effect in the repeat runs; an effect the other way counts as inactive or inconclusive; further: nearly all actives have a fitted effect of over 55% in size)
How it was run: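 KeratinoSens cells (HaCaT keratinocytes stably carrying an ARE-luciferase reporter) were seeded at 1,500 cells/well and rested 5 h at 37 C/5% CO2. They were then exposed to compounds in DMSO for 23 h. Viability was read by CellTiter-Fluor fluorescence after 1 h.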

[2] = Nuclear factor erythroid 2-related factor 2/antioxidant responsive element (Nrf2/ARE) small molecule agonists: luciferase reporter gene qHTS assay in human keratinocytes (AID 1919969); further: nearly all actives have a fitted effect of over 35% in size
[3] = target: Gonadotropin-releasing hormone receptor (Homo sapiens) (UniProt P30968); test: Human gonadotropin-releasing hormone receptor (GnRHR) small molecule agonists, calcium flux assay in GnRHR-HEK293 cells (AID 1920063); further: nearly all actives have a fitted effect of over 35% in size
Gonadotropin-releasing hormone receptor (Homo sapiens), sequence (P30968 whole entry, looked up): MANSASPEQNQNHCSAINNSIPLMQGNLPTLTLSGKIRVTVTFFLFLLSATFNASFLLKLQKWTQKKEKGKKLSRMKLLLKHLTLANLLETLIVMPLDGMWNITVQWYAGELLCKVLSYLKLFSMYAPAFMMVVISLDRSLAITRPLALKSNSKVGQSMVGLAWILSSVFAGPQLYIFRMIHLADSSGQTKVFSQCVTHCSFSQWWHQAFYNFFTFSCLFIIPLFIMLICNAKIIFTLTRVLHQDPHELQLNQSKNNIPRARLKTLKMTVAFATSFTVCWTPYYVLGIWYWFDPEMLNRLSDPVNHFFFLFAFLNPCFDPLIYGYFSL
How it was run: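 HEK293 cells stably expressing human GnRHR were plated 18 h at 37 °C, loaded with calcium dye 1 h at 37 °C, then given compound in agonist mode; fluorescence (Ex/Em 480/540) read kinetically for 3 min at 1 s intervals.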

[4] = target: KiSS-1 receptor (Homo sapiens) (UniProt Q969F8); test: Human kisspeptin (KISS1R) small molecule agonists, calcium flux assay in KISS1R-HEK293 cells (AID 1920064; active means well fitted curve in the direction sought with a large enough effect in the repeat runs; an effect the other way counts as inactive or inconclusive)
KiSS-1 receptor (Homo sapiens), sequence (Q969F8 whole entry, looked up): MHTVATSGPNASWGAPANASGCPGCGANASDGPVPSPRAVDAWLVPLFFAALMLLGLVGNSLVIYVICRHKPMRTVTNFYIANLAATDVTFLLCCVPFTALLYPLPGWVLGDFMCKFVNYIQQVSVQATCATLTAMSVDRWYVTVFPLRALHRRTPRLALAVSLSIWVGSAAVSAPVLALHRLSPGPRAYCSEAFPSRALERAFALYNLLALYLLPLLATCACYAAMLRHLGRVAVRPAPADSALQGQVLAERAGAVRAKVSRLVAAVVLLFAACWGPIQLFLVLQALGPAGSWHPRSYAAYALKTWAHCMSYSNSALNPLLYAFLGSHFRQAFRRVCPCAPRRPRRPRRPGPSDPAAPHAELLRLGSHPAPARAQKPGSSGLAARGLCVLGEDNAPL
How it was run: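 HEK293 cells stably expressing human KISS1R were plated 18 h at 37 °C, loaded with calcium dye for 1 h at 37 °C, then given compound by pin tool. Fluorescence (Ex/Em 480/540) was read kinetically for 3 min.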

[5] = G protein-coupled receptor (GPCR) small molecule agonists, calcium flux assay: HEK293 wild type cell line counter screen (AID 1920065)
How it was run: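 Cells were plated and cultured 18 h at 37 C/5% CO2, then loaded with calcium dye for 1 h at 37 C. Compounds in DMSO were pin-transferred in agonist mode, and fluorescence (Ex/Em 480/540) was read kinetically for 3 min at 1 s intervals.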

[6] = p53 small molecule agonists, cell-based qHTS assay with human liver microsomes (AID 1963577);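 further: p53 response element beta-lactamase reporter cells with liver microsomes plus NADPH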
How it was run: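 With metabolic activation: human liver microsomes (0.5 mg/mL final) plus NADPH (0.5 mg/mL final) added alongside compounds to p53RE-bla cells; 16 h 37 C exposure; beta-lactamase read by LiveBLAzer fluorescence.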

[7] = p53 small molecule agonists, cell-based qHTS assay with rat liver microsomes (AID 1963578)
How it was run: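 Metabolic activation by rat liver microsomes and NADPH, each 0.5 mg/mL final, added right after compounds to p53RE-bla reporter cells (4,000/well, plated 5 h earlier). 16 h at 37 C, then LiveBLAzer substrate for 2 h at room temperature in the dark; fluorescence read-out.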

[8] = p53 small molecule agonists, cell-based qHTS assay with human liver microsomes: qHTS cell viability counter screen (AID 1963579); further: nearly all actives have a fitted effect of over 45% in size; further: potency means the concentration at half of the fitted maximal effect
How it was run: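 Metabolic activation used human liver microsomes and NADPH, both 0.5 mg/mL final, over 16 hours at 37 C on p53RE-bla cells (4,000/well). Cytotoxicity measured by CellTiter-Glo luminescence, 30 min at room temperature.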

[9] = p53 small molecule agonists, cell-based qHTS assay with rat liver microsomes: qHTS cell viability counter screen (AID 1963580); further: nearly all actives have a fitted effect of over 45% in size
How it was run: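 In HCT-116 cells carrying a p53 response element-bla reporter, compounds were metabolically activated in situ by rat liver microsomes with NADPH over 16 h. Cell ATP content then served as the cytotoxicity measure.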

[10] = target: 5-hydroxytryptamine receptor 2A (Homo sapiens) (UniProt P28223); test: 5-hydroxytryptamine receptor 2A (HTR2A) small molecule antagonists, cell-based qHTS assay (AID 1963586); further: nearly all actives have a fitted effect of over 45% in size
5-hydroxytryptamine receptor 2A (Homo sapiens), sequence (P28223 whole entry, looked up): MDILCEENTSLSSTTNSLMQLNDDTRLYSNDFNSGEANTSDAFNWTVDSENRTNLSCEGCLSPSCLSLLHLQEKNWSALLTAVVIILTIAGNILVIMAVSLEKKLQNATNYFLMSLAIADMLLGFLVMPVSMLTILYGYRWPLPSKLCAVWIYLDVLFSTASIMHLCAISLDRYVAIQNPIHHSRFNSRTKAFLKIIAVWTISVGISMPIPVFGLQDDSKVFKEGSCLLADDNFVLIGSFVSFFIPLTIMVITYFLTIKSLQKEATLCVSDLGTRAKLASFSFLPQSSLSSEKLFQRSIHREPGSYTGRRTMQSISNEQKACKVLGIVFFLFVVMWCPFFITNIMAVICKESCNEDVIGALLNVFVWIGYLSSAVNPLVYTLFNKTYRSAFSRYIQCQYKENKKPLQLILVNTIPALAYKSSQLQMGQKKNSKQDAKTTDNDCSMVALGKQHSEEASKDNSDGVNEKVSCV
How it was run: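 Antagonist-mode intracellular calcium assay: DOI (4 nM) added after 5 min compound pre-incubation at room temperature to dye-loaded HTR2A-CHO cells. Fluorescence followed for 3 min, sampled every second.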

[11] = target: 5-hydroxytryptamine receptor 2A (Homo sapiens) (UniProt P28223); test: 5-hydroxytryptamine receptor 2A (HTR2A) small molecule agonists, cell-based qHTS assay (AID 1963587); further: nearly all actives have a fitted effect of over 30% in size
How it was run: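 HTR2A-CHO cells, plated 18 h at 37 C/5% CO2, dye-loaded 1 h at 37 C; compounds in DMSO added by pin tool (agonist mode). Intracellular calcium flux read as kinetic fluorescence on FDSS over 2 min at 1 s intervals.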

[12] = target: Muscarinic acetylcholine receptor M1 (Homo sapiens) (UniProt P11229); test: Cholinergic receptor muscarinic 1 (CHRM1) small molecule antagonists, cell-based qHTS assay (AID 1963588); further: nearly all actives have a fitted effect of over 40% in size
Muscarinic acetylcholine receptor M1 (Homo sapiens), sequence (P11229 whole entry, looked up): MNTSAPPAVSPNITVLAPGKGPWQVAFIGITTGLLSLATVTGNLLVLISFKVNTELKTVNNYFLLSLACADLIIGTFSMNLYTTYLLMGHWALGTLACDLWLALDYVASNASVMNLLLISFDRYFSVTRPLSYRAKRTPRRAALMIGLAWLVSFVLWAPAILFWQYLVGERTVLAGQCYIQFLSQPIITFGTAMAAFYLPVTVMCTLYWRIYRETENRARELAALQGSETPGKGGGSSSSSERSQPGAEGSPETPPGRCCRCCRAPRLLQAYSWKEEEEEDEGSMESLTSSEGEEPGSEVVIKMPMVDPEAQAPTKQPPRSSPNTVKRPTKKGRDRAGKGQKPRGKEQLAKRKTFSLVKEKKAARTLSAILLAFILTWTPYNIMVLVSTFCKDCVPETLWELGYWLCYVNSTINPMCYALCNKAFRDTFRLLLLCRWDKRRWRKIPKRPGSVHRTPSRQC
How it was run: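 CHRM1-CHO calcium-flux assay, antagonist mode. Cells were seeded 18 h, dye-loaded 1 h at 37 C and given compound for 5 min at RT, then acetylcholine was added at 50nM. FDSS fluorescence was read 3 min; 15 concentrations, three runs.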

[13] = target: Muscarinic acetylcholine receptor M1 (Homo sapiens) (UniProt P11229); test: Cholinergic receptor muscarinic 1 (CHRM1) small molecule agonists, cell-based qHTS assay (AID 1963589); further: nearly all actives have a fitted effect of over 35% in size
How it was run: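 CHO cells stably expressing human CHRM1, seeded 18 h at 37 C/5% CO2, dye-loaded 1 h at 37 C, then given compound in agonist mode; intracellular calcium fluorescence read kinetically at 1 s intervals. Fifteen concentrations, three independent runs.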

[14] = cAMP Responsive Elements (CRE) small molecule agonists, cell-based qHTS assay (AID 1963590)
How it was run: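 CRE-bla HEK 293T cells in DMEM with 10% dialyzed FBS, NEAA, pyruvate and 25 mM HEPES were plated 18 h at 37 C/5% CO2, then exposed to compounds in DMSO for 3 h before LiveBLAzer B/G FRET substrate addition.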

[15] = cAMP Responsive Elements (CRE) small molecule antagonists, cell-based qHTS assay (AID 1963591; active means well fitted inhibition curve with a large enough effect in the signal ratio in the repeat runs, not every such curve was filed as active; the % refers to the signal ratio)
How it was run: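 CRE-bla HEK293T cells were plated 18 h at 37 °C/5% CO2, pinned with compound in DMSO, then stimulated with NKH477 at 0.25 uM final for 3 h. LiveBLAzer B/G FRET substrate was added and plates incubated 2 h at room temperature.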

[16] = target: Beta-2 adrenergic receptor (Homo sapiens) (UniProt P07550); test: Adrenergic beta2 receptor (ADRB2) small molecule antagonists, cell-based qHTS assay (AID 1963592); further: series mostly up to about 92 µM; nearly all actives have a fitted effect of over 50% in size
Beta-2 adrenergic receptor (Homo sapiens), sequence (P07550 whole entry, looked up): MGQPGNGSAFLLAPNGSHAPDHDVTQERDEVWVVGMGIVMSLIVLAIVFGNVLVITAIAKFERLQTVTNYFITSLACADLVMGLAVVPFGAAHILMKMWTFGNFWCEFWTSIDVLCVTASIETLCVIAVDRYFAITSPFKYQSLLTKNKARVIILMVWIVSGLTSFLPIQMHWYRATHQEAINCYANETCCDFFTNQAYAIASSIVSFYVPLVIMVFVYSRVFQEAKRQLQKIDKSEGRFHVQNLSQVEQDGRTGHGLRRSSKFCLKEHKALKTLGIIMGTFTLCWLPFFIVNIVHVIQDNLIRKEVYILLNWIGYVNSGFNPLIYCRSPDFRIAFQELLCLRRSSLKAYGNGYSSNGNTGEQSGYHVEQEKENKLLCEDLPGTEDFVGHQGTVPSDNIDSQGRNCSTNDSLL
How it was run: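 Cells (CHO, stable ADRB2 overexpression) incubated 18-20hr at 37C; compounds added from DMSO; agonist mix (1nM isoproterenol, 100uM IBMX, 25uM Ro-20-1724) added; 0.5hr RT; d2-cAMP and anti-cAMP-cryptate added; 1hr RT; 665/615 nm read.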

[17] = target: Beta-2 adrenergic receptor (Homo sapiens) (UniProt P07550); test: Adrenergic beta2 receptor (ADRB2) small molecule agonists, cell-based qHTS assay (AID 1963593);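 further: CHO cells stably overexpressing human ADRB2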
How it was run: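 CHO cells stably over-expressing ADRB2 were plated overnight at 37C, then dosed with compounds plus a stimulation mix containing 100uM IBMX and 25uM Ro-20-1724 for 0.5hr at room temperature. cAMP was measured by HTRF competition, 1hr.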

[18] = target: D(2) dopamine receptor (Homo sapiens) (UniProt P14416); test: Dopamine D2 receptor (DRD2) small molecule agonists, cell-based qHTS assay (AID 1963594); further: nearly all actives have a fitted effect of over 35% in size
D(2) dopamine receptor (Homo sapiens), sequence (P14416 whole entry, looked up): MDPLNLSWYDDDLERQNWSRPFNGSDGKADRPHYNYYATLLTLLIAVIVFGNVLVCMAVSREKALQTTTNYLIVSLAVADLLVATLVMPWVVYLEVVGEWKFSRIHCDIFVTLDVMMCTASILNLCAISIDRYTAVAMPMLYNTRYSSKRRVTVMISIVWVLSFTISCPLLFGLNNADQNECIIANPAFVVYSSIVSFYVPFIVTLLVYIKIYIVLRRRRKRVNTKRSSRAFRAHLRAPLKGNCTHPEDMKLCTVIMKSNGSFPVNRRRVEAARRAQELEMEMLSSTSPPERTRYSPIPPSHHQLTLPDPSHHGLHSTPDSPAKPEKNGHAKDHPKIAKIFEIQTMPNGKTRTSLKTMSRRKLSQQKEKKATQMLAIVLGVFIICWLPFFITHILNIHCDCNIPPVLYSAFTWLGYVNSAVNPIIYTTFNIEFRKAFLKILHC
How it was run: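 HEK293 cells stably expressing DRD2 were cultured 24 h at 37 C, then given Ro20-1724 (0.1 mM final) and compounds for 10 min at room temperature. NKH477 (200nM) was then added for 30 min. cAMP was read by HTRF.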

[19] = target: D(2) dopamine receptor (Homo sapiens) (UniProt P14416); test: Dopamine D2 receptor (DRD2) small molecule antagonists, cell-based qHTS assay (AID 1963595; active means well fitted inhibition curve with a large enough effect in the signal ratio in the repeat runs, with a control signal flat; the % refers to the signal ratio)
How it was run: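 Cells were plated and grown for 24 h at 37 °C. Ro20-1724 (0.1 mM final) went in first, then compound for 10 min. NKH477 (200 nM) with quinpirole (12 nM) followed for 30 min at RT, then HTRF detection reagents for 1 h.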
On the % scale 0 is the no-effect control and ±100 the full control effect.

NS(=O)(=O)c1cc(C(=O)O)cc(N2CCCC2)c1Oc1ccccc1
inactive: Potency [1] | Potency [2] | Potency [3] | outcome [4] | outcome [5] | Potency [6] | Potency [7] | Potency [8] | Potency [9] | Potency [10] | Potency [11] | Potency [12] | Potency [13] | Potency [14] | Potency [15] | Potency [16] | Potency [17] | Potency [18] | Potency [19]

CC1(C)S[C@@H]2[C@H](NC(=O)C(C(=O)O)c3ccccc3)C(=O)N2[C@H]1C(=O)O (stereo partly specified)
active: Potency [8] 0.177 µM
inactive: Potency [1] | Potency [2] | Potency [3] | outcome [4] | outcome [5] | Potency [6] | Potency [7] | Potency [9] | Potency [10] | Potency [11] | Potency [12] | Potency [13] | Potency [14] | Potency [15] | Potency [19]

CCCCCCCCCCCC(C)=O
inactive: Potency [1] | Potency [2] | Potency [3] | outcome [4] | outcome [5] | Potency [6] | Potency [7] | Potency [8] | Potency [9] | Potency [10] | Potency [11] | Potency [12] | Potency [13] | Potency [14] | Potency [15] | Potency [16] | Potency [17] | Potency [18] | Potency [19]

OCCN1C[C@H](O)[C@@H](O)[C@H](O)[C@H]1CO
inactive: Potency [1] | Potency [2] | Potency [3] | outcome [4] | outcome [5] | Potency [6] | Potency [7] | Potency [8] | Potency [9] | Potency [10] | Potency [11] | Potency [12] | Potency [13] | Potency [14] | Potency [15] | Potency [17] | Potency [18]

N[C@@H](COP(=O)(O)O)C(=O)O
inactive: activity change, negative = cytotoxicity [1] 7.74% [at 19 µM] | activity, positive = activation [2] 0.218% [at 19 µM] | activity change [3] 0.11% [at 11.8 µM, stronger effect = higher value] | activation [4] 0.255% [at 15.8 µM] | activation [5] -0.0564% [at 11.8 µM] | activation [6] -0.646% [at 13.5 µM] | activation [7] -0.0703% [at 13.6 µM] | activity change, negative = cytotoxicity [8] -1.17% [at 13.5 µM] | activity change, negative = cytotoxicity [9] 4.54% [at 13.5 µM] | activity, negative = inhibition [10] -2.49% [at 12.7 µM] | activation [11] -9.17% [at 15.9 µM] | activity, negative = inhibition [12] 5.54% [at 12.6 µM] | activation [13] 11.1% [at 15.8 µM] | activation [14] -0.511% [at 19 µM] | activity change, negative = inhibition [15] -18.4% [at 18.9 µM] | activity change, negative = inhibition [16] 3.41% [at 19 µM] | activation [18] -3.09% [at 19 µM] | activity change, negative = inhibition [19] -1.71% [at 18.9 µM]

CC(C)(O)CCC(C)(C)O
inactive: Potency [1] | Potency [2] | Potency [3] | outcome [4] | outcome [5] | Potency [6] | Potency [7] | Potency [8] | Potency [9] | Potency [10] | Potency [11] | Potency [12] | Potency [13] | Potency [14] | Potency [15] | Potency [16] | Potency [18] | Potency [19]

CC(=O)C1C(=O)C=C(C)OC1=O (stereo unspecified)
inactive: Potency [1] | Potency [2] | Potency [3] | outcome [4] | outcome [5] | Potency [6] | Potency [7] | Potency [8] | Potency [9] | Potency [10] | Potency [11] | Potency [12] | Potency [13] | Potency [14] | Potency [15] | Potency [16] | Potency [18] | Potency [19]

C=CC(=O)OCCOCCOCC
inactive: Potency [1] | Potency [2] | Potency [3] | outcome [4] | outcome [5] | Potency [6] | Potency [7] | Potency [8] | Potency [9] | Potency [10] | Potency [11] | Potency [12] | Potency [13] | Potency [14] | Potency [15] | Potency [16] | Potency [18] | Potency [19]

C=COC(=O)C(C)(CC)CCC(C)C (stereo unspecified)
inactive: Potency [1] | Potency [2] | Potency [3] | outcome [4] | outcome [5] | Potency [6] | Potency [7] | Potency [8] | Potency [9] | Potency [10] | Potency [11] | Potency [12] | Potency [13] | Potency [14] | Potency [15] | Potency [16] | Potency [18] | Potency [19]
